Results on 40 compounds are retold here after PubChem BioAssay (NCATS).

Results filed as inconclusive are left out. Where a call stands in place of a potency, no number is given. Activity calls are given as the source filed them. The call rests on the fitted dose curve; in most records, active means well fitted cell-killing curve with a large enough effect; inconclusive means small, poorly fitted or top-dose-only effect, or effect the other way; inactive means no such curve, though single readings can be large or run the other way.
Potency means the concentration at half of the fitted maximal effect.

The nature of the experiment: Quantitative High-Throughput drug screen in 47 multiple myeloma cell lines against the NCATS MIPE library collection: Karpas620_DSMZ cell viability assay (AID 1918959). Further: nearly all actives have a fitted effect of over 30% in size. To be noted: Karpas620 myeloma viability, CellTiter-Glo ATP luminescence, 48 h; series mostly up to 45.8 µM. The text has this: PI: Beverly A. Mock Ph.D.
Laboratory of Cancer Biology and Genetics,
Center for Cancer Research, National Cancer Institute,
National Institute of Health, Bethesda, Maryland
Drug resistance and disease progression are common in multiple myeloma (MM) patients, underscoring the need for new therapeutic combinations. […] We hypothesized that effective combinations would reduce MYC expression and enhance p16 activity. […] These preclinical data identify potentially useful drug combinations for evaluation in drug-resistant MM and reveal potential mechanisms of combined drug sensitivity.
Described herein is the primary MIPE qHTS used to cherrypick compounds. Validated compounds were then further tested for potential synergistic activiy.
[1] Peat TJ, Gaikwad SM, Dubois W, Gyabaah-Kessie N, Zhang S, Gorjifard S, Phyo Z, Andres M, Hughitt VK, Simpson RM, Miller MA, Girvin AT, Taylor A, Williams D, D'Antonio N, Zhang Y, Rajagopalan A, Flietner E, Wilson K, Zhang X, Shinn P, Klumpp-Thomas C, McKnight C, Itkin Z, Chen L, Kazandijian D, Zhang J, Michalowski AM, Simmons JK, Keats J, Thomas CJ, Mock BA. Drug combinations identified by high-throughput screening promote cell cycle transition and upregulate Smad pathways in myeloma. Cancer Lett. 2023 Aug 1;568:216284. doi: 10.1016/j.canlet.2023.216284. Epub 2023 Jun 24. PMID: 37356470; PMCID: PMC10408729.
SEQUENCE No. (e.g., 1, 2, 3, etc.); […] (e.g., Cells, Incubation, Reagent, etc.); VALUE and DESCRIPTION.
1; Cells; 5 uL; white, solid bottom 1536-well Greiner assay plate.
2; Compounds; 23 nL; Kalypsis pin tool (Wako USA) equipped with a 1536-well pin head to transfer to the assay plates.
3; Incubation; 48 hours; 37C incubation.
4; Reagent;5uL; CellTiter Glo (Promega).
5; Detector; 425V; Luminescence; Viewlux PerkinElmer.
NOTES (numbers refer to Sequence numbers above)
1. The cell-based screening methods employed in this study were like those previously published. Briefly, the corresponding myeloma cell lines were screened in 1,536-well plates with 500 cells, 5-uL per well for inhibition of cell viability (assessed by measuring ATP levels with CellTiterGlo).
2. NCATS MIPE 4.0 library of approved and investigational drugs were added using the Kalypsis pin tool. Wells treated with DMSO only for 100% viability and media only wells for 0% viability were used as controls.
3. The assay plates were covered and incubated for 48 hours in a 37C, 5% CO2 incubator with controlled humidity.
4. After 48 hours, CellTilter-GloTM luminescent substrate mix (Promega) reagent was added to the assay plate and plates we incubated for 5 min at room temperature.
5. Signal was measured as median relative luminescence units on a ViewLux (PerkinElmer) multiplate reader.
[1] Heske CM, Davis MI, Baumgart JT, Wilson K, Gormally MV, Chen L, Zhang X, Ceribelli M, Duveau DY, Guha R, Ferrer M, Arnaldez FI, Ji J, Tran HL, Zhang Y, Mendoza A, Helman LJ, Thomas CJ. Matrix Screen Identifies Synergistic Combination of PARP Inhibitors and Nicotinamide Phosphoribosyltransferase (NAMPT) Inhibitors in Ewing Sarcoma. Clin Cancer Res. 2017 Dec 1;23(23):7301-7311. doi: 10.1158/1078-0432.CCR-17-1121. Epub 2017 Sep 12. PMID: 28899971; PMCID: PMC6636827.
Take `COc1ccc(C(=O)CC(=O)c2ccc(C(C)(C)C)cc2)cc1`: the Potency is 4.18 µM (active).
Next, `CN1CCN(c2c(F)cc3c(=O)c(C(=O)O)cn4c3c2OCN4C)CC1`: “inactive”.
For `CCN1CCCC1CNC(=O)c1cc(S(N)(=O)=O)ccc1OC` (stereo not given), the Potency entry was “inactive”.
On to `O=NN(CCCl)C(=O)NC1CCCCC1`, for which the Potency result is “inactive”.
Next, `CCn1cc(C(=O)O)c(=O)c2cc(F)c(N3CCNCC3)nc21`: “inactive”; `C[C@@H]1CN(c2c(F)c(N)c3c(=O)c(C(=O)O)cn(C4CC4)c3c2F)C[C@H](C)N1`: “inactive”.
Next, `Nc1nc(=S)c2[nH]cnc2[nH]1`: “inactive”; `CC1(C)[C@H](C(=O)O)N2C(=O)C[C@H]2S1(=O)=O`: “inactive”.
Next, `NC(=O)c1cccnc1`: “inactive”; `CC(=O)CC(c1ccccc1)c1c(O)c2ccccc2oc1=O` (stereo not given): “inactive”.
Take `O=C(O)c1cn(C2CC2)c2cc(N3CCNCC3)c(F)cc2c1=O`: the Potency result was “inactive”.
Next, `COc1cc(NCc2ccc3nc(N)nc(N)c3c2C)cc(OC)c1OC`: 6.62 µM (active); `CC(C)(C#N)c1cc(Cn2cncn2)cc(C(C)(C)C#N)c1`: “inactive”; `CCCCCCNC(=O)n1cc(F)c(=O)[nH]c1=O`: “inactive”.
Next, `COc1ccccc1OCC(O)COC(N)=O` (stereo not given): “inactive”; `CCOC(=O)[C@H](CCc1ccccc1)N[C@H]1CCc2ccccc2N(CC(=O)O)C1=O`: 14.8 µM (active).
As to `CCCOc1ccc(C(=O)OCCN(CC)CC)cc1N`, the Potency result was “inactive”.
Next, `CC(C)(C)C(=O)OCOP(=O)(COCCn1cnc2c(N)ncnc21)OCOC(=O)C(C)(C)C`: 16.6 µM (active); `CC(C)Cn1cnc2c(N)nc3ccccc3c21`: “inactive”; `CN(C)CCc1c[nH]c2ccc(CS(=O)(=O)N3CCCC3)cc12`: “inactive”.
Take `CCN(CC)CCn1c(=O)c(Cc2ccc(OC)cc2)nc2ccccc21`: the Potency result was “inactive”.
For the compound `CNS(=O)(=O)CCc1ccc2[nH]cc(C3CCN(C)CC3)c2c1`, the Potency result was “inactive”.
Next, `NS(=O)(=O)c1cc2c(cc1Cl)NC(C(Cl)Cl)NS2(=O)=O` (stereo not given): “inactive”.
Next, `CN(CCOc1ccc(CC2SC(=O)NC2=O)cc1)c1ccccn1` (stereo not given): 0.0019 µM (active); `CC(C)(Sc1cc(C(C)(C)C)c(O)c(C(C)(C)C)c1)Sc1cc(C(C)(C)C)c(O)c(C(C)(C)C)c1`: “inactive”; `CO[C@@]12[C@H](COC(N)=O)C3=C(C(=O)C(C)=C(N)C3=O)N1C[C@@H]1N[C@@H]12`: “inactive”.
Next, `O=C(O)c1cc(=O)[nH]c(=O)[nH]1`: “inactive”.
Turning to `CCCc1nc(C)c2c(=O)[nH]c(-c3cc(S(=O)(=O)N4CCN(CC)CC4)ccc3OCC)nn12`, the Potency is 2.35 µM (active).
For the compound `CC(N)C12CC3CC(CC(C3)C1)C2` (stereo not given), the Potency entry is “inactive”.
With `C[C@@H]1C[C@H]2[C@@H]3CCC4=CC(=O)C=C[C@]4(C)[C@@]3(Cl)[C@@H](O)C[C@]2(C)[C@@]1(OC(=O)c1ccco1)C(=O)CCl`, the Potency was 16.6 µM (active).
In the case of `CCOc1cc(N)c(Cl)cc1C(=O)NCC1CN(Cc2ccc(F)cc2)CCO1` (stereo not given), the Potency entry is “inactive”.
With `Nc1ccc(S(=O)(=O)Nc2ccccn2)cc1`, the Potency result is “inactive”.
Next, `CN1CCN(c2c(F)cc3c(=O)c(C(=O)O)cn(CCF)c3c2F)CC1`: “inactive”.
Next, `Nc1nc(F)nc2c1ncn2[C@@H]1O[C@H](CO)[C@@H](O)[C@@H]1O`: 0.296 µM (active).
On to `NNC(=O)c1ccncc1`, for which the Potency entry is “inactive”.
Next, `NC1(c2ccc(-c3nc4ccn5c(=O)[nH]nc5c4cc3-c3ccccc3)cc2)CCC1`: “inactive”; `C1CCC(C(CC2CCCCN2)C2CCCCC2)CC1` (stereo not given): 14.8 µM (active); `CC1=CC(=O)c2ccccc2C1=O`: 14.8 µM (active).
Next, `CNCC[C@H](Oc1cccc2ccccc12)c1cccs1`: 23.5 µM (active); `COc1ncnc(NS(=O)(=O)c2ccc(N)cc2)c1OC`: “inactive”.
